Compound activity deposited in PubChem by National Center for Advancing Translational Sciences (NCATS).
IDH1 R132H inh: qHTS for Inhibitors of mutant isocitrate dehydrogenase 1 (IDH1): qHTS; Isocitrate dehydrogenase [NADP] cytoplasmic (Homo sapiens), O75874; IDH1-R132H enzyme, NADPH consumption, diaphorase/resazurin fluorescence; Potency, µM (top dose mostly 76.6 µM), without a hit: top-dose activity change, negative = inhibition, most hits filed as inhibitors; 0.093% of 390,000 active; AID 602179, 2012; also: potency is read from the fitted curve at half-maximal effect; % is scaled to controls: 0 for no effect and ±100 for the full control effect; nearly all actives have a fitted effect of over 65% in size
Target sequence (O75874 whole entry R132H, stated change not applied): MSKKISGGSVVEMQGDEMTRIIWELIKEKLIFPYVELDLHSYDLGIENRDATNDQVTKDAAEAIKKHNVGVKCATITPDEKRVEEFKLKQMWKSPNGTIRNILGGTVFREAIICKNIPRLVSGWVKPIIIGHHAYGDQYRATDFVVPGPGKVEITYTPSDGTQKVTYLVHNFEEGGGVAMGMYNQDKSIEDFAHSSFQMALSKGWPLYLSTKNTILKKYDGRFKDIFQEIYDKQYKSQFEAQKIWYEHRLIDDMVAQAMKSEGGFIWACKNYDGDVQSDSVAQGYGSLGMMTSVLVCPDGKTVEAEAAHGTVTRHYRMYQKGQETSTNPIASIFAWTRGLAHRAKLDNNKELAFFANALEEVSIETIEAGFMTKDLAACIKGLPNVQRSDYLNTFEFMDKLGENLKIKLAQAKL
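IDH1-R132H (0.5 ug/mL) preincubated 30 min with compound, then NADPH (0.016 mM) and alpha-KG (2 mM) added; 80 min at RT, pH 7.5. Remaining NADPH coupled via diaphorase/resazurin to fluorescence (540/590 nm); concentration-response curves normalized to no-enzyme control.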
ATXN viability: Viability Counterscreen for Primary qHTS for Inhibitors of ATXN expression; S2 cells (HEK-293 line with an ATXN2-luciferase reporter) viability, CellTiter-Fluor protease fluorescence, 24 h; Potency, µM (highest dose often 56.7 µM), hits mostly cytotoxic; 0.49% of 400,000 active; also: potency is read from the fitted curve at half-maximal effect; nearly all actives have a fitted effect of over 40% in size
LDHA inh: qHTS assay for inhibitors of human lactate dehydrogenase. L-lactate dehydrogenase A chain (Homo sapiens), P00338. purified LDHA, NADH/diaphorase-resazurin fluorescence; stronger effect = lower value. activity change, % (values are at about 110 or 230 µM). 0.15% of 480,000 active; in the data active = activity change below about -30%; inconclusive = mostly about -25% to -30%;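 also: plate controls were DMSO wells for no effect and wells without enzyme for full effect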
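Enzyme activity of human lactate dehydrogenase 5 (2 nM; 0.06 mM NADH, 0.2 mM pyruvate, 5 min, RT) is measured via a resazurin/diaphorase fluorescence readout of residual NADH.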
HepG2 viability: qHTS for Inhibitors of TGF-b: Cytotox Counterscreen; HepG2 CAGA-GFP viability, ATP luminescence, 18 h; Potency, µM (series often up to 46.1 µM), without a hit: at the top dose activity change, negative = cytotoxicity, most hits filed as cytotoxic; 0.76% of 410,000 active; AID 588856, 2011; also: potency is read from the fitted curve at half-maximal effect
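HepG2 CAGA-GFP cells (1000/well, DMEM with 1% FBS) received compound, then TGF-beta at 500 pg/mL final, and were incubated 18 hours at 37 degrees C. Viability was read by CellTiter-Glo luminescence. Media-only wells were set as complete cell-killing and DMSO as no toxicity.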
TGFb SMAD3 inh: qHTS for Inhibitors of TGF-b. HepG2 CAGA-GFP TGF-b/SMAD3 reporter, GFP fluorescence, 18 h; TGF-beta stimulated, 500 pg/mL final. Potency, µM (titrated, usually from 46.1 µM), for inactives: at the top dose activity, negative = inhibition, actives largely listed as inhibitors. 1.2% of 410,000 active. AID 588855, 2011; also: potency is read from the fitted curve at half-maximal effect; % is scaled to controls: 0 for no effect and ±100 for the full control effect; nearly all actives have a fitted effect of over 65% in size
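Per well, imaged GFP fluorescence of HEPG2 CAGA-GFP cells gives the signal; cells get compound, then TGF-beta (500 pg/mL final), 18 h at 37 degrees C; %Activity versus -TGF-beta and +DMSO controls.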
ATXN2 expr inh: Primary qHTS for Inhibitors of ATXN expression. HEK-293 ATXN2-luciferase reporter, luminescence, 24 h. 0.72% of 360,000 active. Potency, µM (doses to about 57 µM), inactives show at the highest dose activity change, negative = inhibition, hits mostly inhibitors; also: potency is read from the fitted curve at half-maximal effect; % is scaled to controls: 0 for no effect and ±100 for the full control effect; nearly all actives have a fitted effect of over 55% in size
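qHTS (up to 57 uM final) was run with 24 h compound exposure of reporter cells at 37 °C. Each well was multiplexed: SteadyGlo luminescence measured ATXN2-luciferase expression after a fluorogenic Gly-Phe-AFC viability readout (25 uM final).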
Resorufin autofl: qHTS for Inhibitors of mutant isocitrate dehydrogenase 1 (IDH1): Cherrypicks Autofluorescence Interference | 750 tested, under 10 active | inhibition of signal, % at 51.2 µM | shares compounds with IDH1 R132H inh | Resorufin detection reagent fluorescence interference, cell-free;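 also: 0% = wells with normal resorufin and full inhibition = wells lacking resorufin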
WT IDH1 inh: qHTS for Inhibitors of mutant isocitrate dehydrogenase 1 (IDH1): Cherrypicks in WT IDH1. shares compounds with IDH1 R132H inh. WT IDH1 enzyme, NADPH diaphorase/resazurin fluorescence. Potency, µM (top dose mostly 115 µM), for the others: top-dose activity change, negative = inhibition, usual class: inhibitors. 9% of 750 active;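 also: potency is read from the fitted curve at half-maximal effect; 0% = full WT IDH1 enzyme control and full inhibition = no enzyme wells; nearly all actives have a fitted effect of over 55% in size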
Target sequence (O75874 whole entry, looked up): as the sequence (O75874 whole entry R132H, stated change not applied) above, with H132R counted along it
IDH1 R132H conf: qHTS for Inhibitors of mutant isocitrate dehydrogenase 1 (IDH1): Confirmation of Cherrypicks. shares compounds with IDH1 R132H inh. IDH1 R132H enzyme, NADPH diaphorase/resazurin fluorescence. Potency, µM (titrated, usually from 76.6 µM), for inactives: at the top dose activity change, negative = inhibition, usual class: inhibitors. 83% of 750 active; also: potency is read from the fitted curve at half-maximal effect; nearly all actives have a fitted effect of over 50% in size
An asterisk follows results filed as active. The list is not random: actives were taken first. Their share in the collection is about 2.2%. Unless noted, calls follow the shape of the dose curve; as a rule, active = well fitted curve in the direction sought with a large enough effect; inconclusive = small, poorly fitted or top-dose-only effect, or another doubt; inactive = no such curve, though single readings can be large; an effect the other way counts as inactive or inconclusive.

What do the screens show for `CC(C)(C)C1CCc2sc(-c3nnc(CCl)o3)cc2C1` (configuration not stated)?
IDH1 R132H inh: 52µM*; ATXN viability: inconclusive; LDHA inh: -1; HepG2 viability: -16%; TGFb SMAD3 inh: 17%; ATXN2 expr inh: inconclusive; Resorufin autofl: 7; WT IDH1 inh: -18%; IDH1 R132H conf: 40µM*

Results for NC(=O)c1oc2ccccc2c1NC(=O)c1ccc(F)cc1 ?
IDH1 R132H inh: 6%; ATXN viability: inactive; LDHA inh: -5; HepG2 viability: 31%; TGFb SMAD3 inh: -19%; ATXN2 expr inh: -6%

How did Cn1c2ccccc2c(=O)c2c(=O)n(C3CCCCC3)c(-c3cccs3)nc21 do in these assays?
IDH1 R132H inh: 37µM*; ATXN viability: inactive; LDHA inh: -3; HepG2 viability: 1%; TGFb SMAD3 inh: 11%; ATXN2 expr inh: inconclusive; Resorufin autofl: 12; WT IDH1 inh: -21%; IDH1 R132H conf: 16µM*

Results for CCN(CC)C(=O)c1ccc2c(c1)N(Cc1c(F)cccc1Cl)C(=O)c1ccccc1S2 ?
IDH1 R132H inh: 32µM*; ATXN viability: inactive; LDHA inh: 3; HepG2 viability: -5%; TGFb SMAD3 inh: 16µM*; ATXN2 expr inh: inconclusive; Resorufin autofl: -2; WT IDH1 inh: inconclusive; IDH1 R132H conf: 28µM*

Results for c1ccc(N(c2ccccc2)c2nc(-n3ccnc3)nc(-n3ccnc3)n2)cc1 ?
IDH1 R132H inh: inconclusive; ATXN viability: inactive; LDHA inh: -5; HepG2 viability: -15%; TGFb SMAD3 inh: inconclusive; ATXN2 expr inh: -2%; Resorufin autofl: 2; WT IDH1 inh: -3%; IDH1 R132H conf: 25µM*

What do the screens show for `COc1ccc(S(=O)(=O)Nc2ccc(O)c(Sc3ncn[nH]3)c2)cc1`?
IDH1 R132H inh: 8%; ATXN viability: inactive; LDHA inh: -2; HepG2 viability: 0%; TGFb SMAD3 inh: 1%; ATXN2 expr inh: 6%

Results for O=C(COc1ccccc1)N[C@@H]1c2ccccc2CC[C@@H]1OCc1ccccc1 ?
IDH1 R132H inh: -8%; ATXN viability: inactive; LDHA inh: 1; HepG2 viability: -16%; TGFb SMAD3 inh: -27%; ATXN2 expr inh: -3%

What do the screens show for `CCCN1CCN(c2cc3c(cc2F)c(=O)c(S(=O)(=O)c2ccc(Cl)cc2)cn3C)CC1`?
IDH1 R132H inh: -15%; LDHA inh: 1; HepG2 viability: -20%; TGFb SMAD3 inh: -20%
